In PubChem BioAssay AID602229 (The Scripps Research Institute Molecular Screening Center, 2012):
In all, about 360,000 compounds went through this assay and about 1,300 (0.36%) were called active.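 How the source made its calls: active means inhibition above the mean of all tested compounds plus 3 SD (cut at about 70% in these data); inactive means the rest.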 The list comes from a sample in which actives are over-represented; it also holds similar structures and randomly drawn compounds.

target: Photoreceptor-specific nuclear receptor (Homo sapiens) (UniProt Q9Y5X4); experiment: NCOR release from NR2E3 in cells – cell-based, luminescence, CHO-S, Gal4-NCOR/VP16-NR2E3, primary screen (AID 602229); conditions: CHO-S Gal4-NCOR/VP16-NR2E3 two-hybrid, luciferase; at 3.98 µM; active compounds read high;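 further: 0% = DMSO with NR2E3 transfected cells and 100% = cells lacking NR2E3 construct; higher means lower luciferase signal from less NR2E3 corepressor binding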
Sequence (Q9Y5X4 whole entry, looked up, the tested form may be a part): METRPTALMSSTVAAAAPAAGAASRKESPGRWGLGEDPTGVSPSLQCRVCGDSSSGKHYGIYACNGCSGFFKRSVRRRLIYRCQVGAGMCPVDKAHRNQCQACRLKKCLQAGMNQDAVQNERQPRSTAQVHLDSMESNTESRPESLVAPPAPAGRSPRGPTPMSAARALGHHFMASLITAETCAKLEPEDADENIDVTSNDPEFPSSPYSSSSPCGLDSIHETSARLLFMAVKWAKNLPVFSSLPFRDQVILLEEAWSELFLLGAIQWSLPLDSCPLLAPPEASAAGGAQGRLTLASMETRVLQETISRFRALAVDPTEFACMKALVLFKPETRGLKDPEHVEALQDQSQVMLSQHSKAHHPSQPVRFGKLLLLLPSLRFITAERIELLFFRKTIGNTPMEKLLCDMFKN

Inhibition of corepressor binding, inactive:
CCCN(CC(=O)Nc1ccc(OC)c(OC)c1)CC(=O)Nc1ccc(F)c(F)c1F -8.16%
CCOc1ccc(NC(=O)CN(C)C(=O)COc2cccc(CC)c2)cc1OCC 2.58%
COc1ccc(CC(=O)NC2CCSc3ccccc32)cc1OC (centres undefined) -3.29%
COc1ccc(NS(=O)(=O)c2ccc(N3CCN(CCO)CC3)c([N+](=O)[O-])c2)cc1 17.4%
O=C1C=C(c2cccc(Cl)c2)C[C@@H](c2ccc(F)cc2)C1 -24.8%
C/C(=C/C(=O)N1CCN(C)CC1)C(=O)O -1.95%
O=C(CCn1c(=O)oc2ccccc21)Nc1ccon1 -8.66%
O=C(NCc1ccc(F)cc1F)[C@@H]1CCCN1C(=O)[C@@H]1CCCN1C(=O)c1cccc(Cl)c1 4.78%
O=C(CC(NCCN1CCOCC1)C(=O)O)Nc1cccc(Cl)c1 (centres undefined) 5.57%
COc1ccccc1CNC(=O)CNC(=O)c1cn(-c2ccccc2OC)c(=O)c2ccccc12 6.65%
CCN(CC)C(=O)CSc1nnc(CNc2ccc(F)cc2)n1Cc1ccco1 -4.24%
O=C(CCNC(=O)c1ccc(Cl)cc1)NC1CCCc2ccccc21 (centres undefined) -14.3%
CCCn1c(C)cc(C(=O)COC(=O)c2c(C)nn(-c3ccccc3)c2C)c1C 17.1%
COc1ccc(CNC(=O)COC(=O)c2sccc2C)cc1OC -4.67%
O=C(C1CCN(S(=O)(=O)c2ccc(Br)s2)CC1)N1CCN(c2ccccc2)CC1 -1.63%
Cc1ccc(O/C=C2\OC(=O)c3ccccc32)cc1 -37.1%
CCN(CC)C(=O)C1=C(C)N(Cc2ccc(C(C)(C)C)cc2)C(=O)C(CC(=O)NCc2cccc3ccccc23)C1 (centres undefined) 20.9%
Cc1nc(-c2ccc(F)cc2)c(CC(=O)N2CCN(S(=O)(=O)c3ccc(F)cc3)CC2)s1 -1.49%
COC(=O)c1ccc(NS(=O)(=O)c2cc3c4c(c2)C(C)C(=O)N4CCC3)cc1 (centres undefined) -17.2%
Cc1ccc(S(=O)(=O)NCc2nc3ccccc3c(=O)n2N)cc1 22.2%
Cc1nnc(SCC(=O)Nc2ncc3c(n2)CC(C)(C)CC3=O)s1 -5.27%
CC(=O)Nc1ccc(S(=O)(=O)NNC(=O)CCc2ccccc2)cc1 -9.18%
COc1ccccc1CCCNC(=O)C1CCC(=O)N(CCN2CCOCC2)C1 (centres undefined) -8.73%
CCn1c(/C=C/c2ccc([N+](=O)[O-])o2)nc2ccccc2c1=O 9.98%
NS(=O)(=O)c1cc(C(=O)NCCOc2ccccc2)c(Cl)cc1Cl 16%
CCC(=O)c1ccc(OCC(O)Cn2nc(C)c(C(C)=O)c2C)cc1 (centres undefined) -7.85%
Cc1noc(C)c1S(=O)(=O)Nc1cc(C(F)(F)F)ccc1N1CCOCC1 4.86%
O=C(CCc1nnc(CCCCc2ccccc2)o1)NC(c1cccnc1)C(F)(F)F (centres undefined) -10.3%
CC(C)C1Nc2c(C(=O)O)cccc2C(Nc2ccccc2C(=O)O)C1(C)C (centres undefined) 6.02%
COc1ccc(S(=O)(=O)N2CCN(c3ncnc4c(-c5ccccc5)nsc34)CC2)cc1 -27.3%
CCOc1ccc(S(=O)(=O)n2ccnc2)c2ccccc12 17.1%
N#Cc1ccc(COC(=O)Cn2nnc(-c3ccccc3)n2)cc1 19.6%
C/C(=N\NC(=S)NCc1ccccc1)C1CCCCC1 14.7%
C[C@@H]1NC(=O)c2cc([N+](=O)[O-])cc(F)c2NCCC[C@@H](C(N)=O)NC(=O)[C@H](CC(N)=O)NC1=O -1.65%
O=C(C1CCC1)N1CCc2cc(S(=O)(=O)NCc3cccnc3)ccc21 10%
Cc1ccnc2nc(C(=O)Nc3nnc(-c4ccccc4)o3)nn12 0.21%
Cc1cc2ccccn2c1C(=O)c1cccc(S(=O)(=O)N2CCOCC2)c1 2.82%
CCn1cc(C(=O)N[C@@H](C)C(=O)NCCO)c(=O)c2cc3c(cc21)OCO3 -12.3%
C=CCNC(=O)c1ccccc1SCc1c(C)noc1C -20.3%
CNC(=O)C1CCN(S(=O)(=O)c2c(C)noc2/C=C/c2cccc(C)c2)CC1 -10.5%
COc1ccc(NC(=O)CC2SC(N3CCCCC3)=NC2=O)cc1OC (centres undefined) 8.6%
COc1cc(C2/C(=C(\O)c3ccc4c(c3)CC(C)O4)C(=O)C(=O)N2c2nnc(C)s2)cc(OC)c1OC (centres undefined) -19.5%
CCC(=O)N1CCN=C1SCc1ccc(F)cc1 3.93%
Cc1ccc(C)c(NC(=O)COC(=O)c2nn(C)c(=O)c3ccccc23)c1 8.19%
CC(C)N(Cc1nnc(-c2ccc(Cl)cc2)o1)C(=O)C1=COCCO1 -16.3%
O=C(CN1CCSCC1)N/N=C/c1ccc(F)cc1F -6.92%
COc1ccccc1CNc1nc(Nc2ccccc2Cl)c2sccc2n1 64.7%
COC(=O)[C@]1(S(=O)(=O)c2ccccc2)C[C@@H]2ON=C(c3ccc(OC)cc3)[C@@H]2C1 -7.87%

Inhibition of corepressor binding, active:
Cc1ccc(S(=O)(=O)N2[C@@H](c3ccc(Br)cc3)C(C(=O)O)=C[C@H]2CC2CCCC2)cc1 77.4%
CCCOc1ccc(Cc2c(Cl)nc(SC)nc2NC)cc1 92.3%
Cc1[nH]n(-c2cccc(Cl)c2)c(=O)c1-c1ccc(Cl)cc1 85%
COc1ccc(C(=O)NC2CCCc3c2cnn3-c2cccc(C)c2C)c(OC)n1 (centres undefined) 91.3%
C/C(=N\NC(=S)NCc1ccccc1)c1ccc(Cl)cc1 73.8%
Cc1ccc(S(=O)(=O)Nc2ccc3ncccc3c2)cc1 74.2%
Cc1oc2c(F)c(F)c(F)c(F)c2c1S(=O)(=O)Nc1cccc(C(F)(F)F)c1 110%
O=C(CC(O)(C(F)(F)F)C(F)(F)F)Nc1ccc(Cl)c(Cl)c1 107%
COc1ccc2c(c1)c(=Cc1ccc(N(C)C)cc1)c1cc(-c3ccccc3)[n+](C)n12 82.2%
CC(=O)N1CCCc2cc(S(=O)(=O)N3CCCC(C(=O)N4CCN(c5cccc(Cl)c5)CC4)C3)ccc21 (centres undefined) 97.5%
Cc1nc2c(OCc3cccc(Cl)c3)cccn2c1N(C)CC1CC1 79.4%
